# The sample as a whole holds a higher share of hits than the screen did.
# nsP2pro primary = blocks chikungunya virus nsP2 protease peptide cleavage; AID 1964107; hit rate 1.1% among 31,000; Potency, µM (series often up to 24.9 µM), inactives show at the top dose activity change, negative = inhibition, hits mostly inhibitors; FRET peptide cleavage, nsP2pro, fluorescence 1 h; further: nearly all actives have a fitted effect of over 60% in size
#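 FRET cleavage of 2.5 uM peptide 2 by 150 nM CHIKV protease domain at pH 8.0 (Tris, Tween 20). Compounds at 7 concentrations (up to 25 uM) preincubated 15 min. Fluorescence read after 1 h at room temperature.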
# CHIKV nsP2 cell = inhibits CHIKV nsP2 protease in cells. shares compounds with nsP2pro primary. cell-based CHIKV nsP2 protease reporter assay. Potency, µM (highest dose often 51.1 µM), inactives show at the highest dose activity change, negative = inhibition, most hits filed as inhibitors. hit rate 10% among 450; further: nearly all actives have a fitted effect of over 70% in size
# NSP2 full ctr = selectivity test for CHIKV nsP2 protease inhibitors: full-length NSP2; hit rate 39% among 410; shares compounds with nsP2pro primary; Full-length CHIKV NSP2 protease enzymatic counterscreen; Potency, µM (series often up to 50.7 µM), inactives show top-dose activity change, negative = inhibition, actives largely listed as inhibitors; further: nearly all actives have a fitted effect of over 65% in size
# Furin counterscr = human furin inhibition, counterscreen for nsP2pro inhibitors; Potency, µM (series often up to 50.6 µM), for inactives: at the highest dose activity change, negative = inhibition, most hits filed as inhibitors; hit rate 6% among 410; Recombinant human furin enzymatic counterscreen, fluorogenic substrate; shares compounds with nsP2pro primary
# nsP2 NS23 pep = nsP2pro inhibition on native NS2/3 peptide substrate | Purified CHIKV nsP2 protease, endogenous NS2/3 peptide cleavage | hit rate 34% among 410 | shares compounds with nsP2pro primary | Potency, µM (top dose mostly 51 µM), for the others: at the top dose activity change, negative = inhibition, hits mostly inhibitors; further: nearly all actives have a fitted effect of over 55% in size
# Papain cs = inhibits papain in a CHIKV nsP2 protease selectivity counterscreen. shares compounds with nsP2pro primary. purified papain protease activity, enzymatic inhibition. Potency, µM (titrated, usually from 51 µM), inactives show top-dose activity change, negative = inhibition, most hits filed as inhibitors. hit rate 5% among 410. AID 1964104
# Target sequence (P00784 whole entry, looked up): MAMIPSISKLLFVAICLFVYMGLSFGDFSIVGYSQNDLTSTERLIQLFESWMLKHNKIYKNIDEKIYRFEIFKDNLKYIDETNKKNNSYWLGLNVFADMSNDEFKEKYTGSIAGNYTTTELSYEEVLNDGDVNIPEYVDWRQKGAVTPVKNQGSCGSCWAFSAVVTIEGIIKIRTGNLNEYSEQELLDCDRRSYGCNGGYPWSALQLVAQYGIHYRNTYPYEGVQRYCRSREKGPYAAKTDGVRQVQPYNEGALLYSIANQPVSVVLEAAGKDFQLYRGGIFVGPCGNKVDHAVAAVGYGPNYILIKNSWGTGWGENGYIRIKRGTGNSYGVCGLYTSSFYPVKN
# nsP2pro confirm = confirmation of CHIKV nsP2 protease inhibitors; shares compounds with nsP2pro primary; CHIKV nsP2 protease enzymatic activity, qHTS; Potency, µM (titrated, usually from 25.5 µM), inactives show top-dose activity change, negative = inhibition, most hits filed as inhibitors; AID 1964105; hit rate 43% among 410; further: nearly all actives have a fitted effect of over 75% in size
# HCV NS3 counter = HCV NS3/4A protease inhibition, counterscreen; hit rate 20% among 410; AID 1964106; HCV NS3/4A protease biochemical counterscreen; shares compounds with nsP2pro primary; Potency, µM (top dose mostly 50.9 µM), most hits filed as inhibitors; further: nearly all actives have a fitted effect of over 55% in size
# * = called active by the depositor; i = inactive; ? = inconclusive; ! = not active in a repeat; [ ] = remark or other dose. The call rests on the fitted dose curve. On the % scale 0 is the no-effect control and ±100 the full control effect; potency means the concentration at half of the fitted maximal effect.
SMILES,nsP2pro primary,others
Cc1nc(-c2cccs2)cc([C@H]2CN3CC[C@H]2C[C@@H]3COC(=O)NC2CCCCC2)n1,6%,
CCNC(=O)N1CCCCCC1CN1CCC(C)CC1 (stereo not given),i,
O=C(CC1CCN(S(=O)(=O)c2ccc(F)cc2F)C1)NCc1ccccc1 (stereo not given),-5%,
COCC(=O)N1CCC[C@@H]1C(=O)N1CCC(N2CCOC2=O)CC1,4%[39.2 µM],
COCCn1c(C)cnc1CCNC(=O)NCC(C)C,i,
CCn1c(-c2nonc2N)nc2cncc(C(=O)N3CC[C@H](N)C3)c21,-2%,
Nc1nc2c(nc(Sc3ccc(Cl)cc3)n2[C@@H]2O[C@@H]3COP(=O)(O)O[C@H]3[C@H]2O)c(=O)[nH]1,-12%,
O=C(c1cc(-c2ccc(Cl)cc2)on1)N(Cc1ccc(F)cc1)Cc1ccco1,-8%,
COc1ccc(-c2noc(CC(=O)O)c2-c2ccc(OC)cc2)cc1,-4%,
c1ccc(CN(Cc2ccccc2)Cc2nnc(-c3cc4ccccc4[nH]3)s2)cc1,8.9µM*,CHIKV nsP2 cell=25%;NSP2 full ctr=12%;Furin counterscr=-5%;nsP2 NS23 pep=27%;Papain cs=2%;nsP2pro confirm=2%;HCV NS3 counter=i
Cc1cnn(-c2cc(N3CCC(n4cc(C5CCCC5)nn4)CC3)ncn2)c1,i,
O=C(Nc1ccccc1)Nc1ccc2n(c1=O)C[C@H]1C[C@@H]2CN(C(=O)c2ccccc2)C1,-19%[39.2 µM],
CO[C@@H]1C[C@H](O[C@H]2[C@H](C)[C@H](O[C@@H]3O[C@@H](C)C[C@@H](N(C)C)[C@H]3OC(C)=O)[C@H](C)C[C@]3(CO3)C(=O)[C@H](C)[C@H](OC(C)=O)[C@H](C)[C@H](C)OC(=O)[C@@H]2C)O[C@H](C)[C@H]1OC(C)=O,6%,
CCC(C)/C=C(C)/C=C/C1=CC2=C(Cl)C(=O)C(C)(OC(C)=O)C(=O)C2=CO1 (stereo not given),?,CHIKV nsP2 cell=-14%[33.5 µM];NSP2 full ctr=?;Furin counterscr=-19%[33.5 µM];nsP2 NS23 pep=?;Papain cs=?;nsP2pro confirm=?;HCV NS3 counter=i
O=C1O[C@@H]2CN(c3ncccn3)C[C@@H]2N1CCc1ccc(F)cc1,i,
COCCN1CCC(N2CCN(C(=O)c3ccsc3)CC2)C1=O (stereo not given),-6%,
CC(=O)OC[C@]12C[C@H](OC(=O)CC(C)C)C(C)=C[C@H]1O[C@@H]1[C@H](O)[C@@H](O)[C@@]2(C)[C@]12CO2,-7%[10 µM],
N#Cc1cc(CN2CCC(Nc3ncnc4sc(Cl)cc34)CC2)ccc1F,-22%,
CC(C)c1nn2c(=O)cc(COC(=O)Cc3ccccc3)nc2s1,-17%,
CC(=O)OC1C(OC(=O)c2ccccc2)C2C(=C(C)CCC2(C)C)C23CCC(C)(C2)C(=O)CC13 (stereo not given),-12%[10 µM],
O=C(Nc1cnc(N2CCC(N3CCCCC3)CC2)c(C(=O)O)c1)c1ccc(Br)cc1,4µM*,CHIKV nsP2 cell=-2%;NSP2 full ctr=4.1µM*;Furin counterscr=?;nsP2 NS23 pep=16µM*;Papain cs=-7%;nsP2pro confirm=8µM*;HCV NS3 counter=4.1µM*
CCC[C@H](NC(=O)[C@@H]1[C@H]2CCC[C@H]2CN1C(=O)[C@@H](NC(=O)[C@@H](NC(=O)c1cnccn1)C1CCCCC1)C(C)(C)C)C(=O)C(=O)NC1CC1,3.9µM*!,CHIKV nsP2 cell=172%;NSP2 full ctr=12µM*;Furin counterscr=-4%;nsP2 NS23 pep=?;Papain cs=0.026µM*;nsP2pro confirm=3.6µM*;HCV NS3 counter=0.052µM*
O=C(NC1CCN(Cc2cccc(-c3cccs3)c2)CC1)c1cccc(Cl)c1,i,
O=C(O)c1cnn(-c2nc3cc(OC(F)(F)F)c(Cl)cc3[nH]2)c1,i,
Cc1cccc(-c2nnc(C)n2CCCn2ccnc2)c1N,-12%,
SMILES,nsP2pro primary,others
C=C(CO)C(=O)O[C@H]1C[C@@]23O[C@@H]2CC/C(=C/[C@H]2OC(=O)C(=C)[C@H]12)CO[C@H]3O,?,CHIKV nsP2 cell=12%[33.5 µM];NSP2 full ctr=?;Furin counterscr=-1%[33.5 µM];nsP2 NS23 pep=?;Papain cs=-7%[33.5 µM];nsP2pro confirm=-38%[16.7 µM];HCV NS3 counter=?
CC(CCC1(O)OC2CC3C4CCC5CC(O[C@@H]6O[C@H](CO)[C@@H](O)[C@H](O)[C@H]6O[C@@H]6O[C@@H](C)[C@H](O)[C@@H](O)[C@H]6O)C(O)CC5(C)C4CCC3(C)C2C1C)CO[C@@H]1O[C@H](CO)[C@@H](O)[C@H](O)[C@H]1O (stereo not given in full),-2%[5.1 µM],
CC(C)(C)OC(=O)N1CCN(c2ccc(NCc3ccc(-c4ccc(C#N)cc4)o3)cn2)CC1,2%,
Cc1nn(-c2ccc(C(C)C)cc2)c(C)c1[C@@H]1C=C[C@@H](NC(=O)NC(C)C)C1,8%[39.2 µM],
CC(C)(C)OC(=O)N1CCN(c2ccc(NCc3ccc(-c4ccc(C(C)(C)C)cc4)o3)cc2)CC1,-1%,
CC(C)(C)CNc1nc(C#N)nc(Nc2ccccc2)n1,-1%,
CCOC(=O)C1=CN(CC(=O)Nc2ccccc2C(F)(F)F)S(=O)(=O)N=C1C,-7%,
NNC(=O)c1nn(Cc2ccc(Cl)cc2Cl)c2ccccc12,114%,
CNC(=O)[C@H]1C[C@]2(CCCCNC2=O)N(C(=O)c2cccc(C#N)c2)[C@H]1c1ccco1,-4%,
COCCNC(=O)c1cc2c(Cl)nc3ccc(C)cc3c2s1,13%,
CN[C@@H]1[C@H](O[C@H]2[C@H](O[C@@H]3[C@@H](O)[C@H](O)[C@@H](N=C(N)N)[C@H](O)[C@H]3N=C(N)N)O[C@@H](C)[C@]2(O)CO)O[C@@H](CO)[C@H](O)[C@H]1O,9%,
O=C(c1ccccc1)N1CCC2(CC1)C(=O)NN=C2c1ccccn1,-8%[39.2 µM],
NCCCC[C@H](NC(=O)[C@@H]1Cc2ccccc2CN1C(=O)CCC(=O)c1ccccc1)C(=O)NCC(c1ccccc1)c1ccccc1,28%,
CCC(C)/C=C(C)/C=C/C1=CC2=C(Cl)C(=O)C(C)(OC(C)=O)C(=O)C2=CN1CCCCC(N)C(=O)O (stereo not given),-21%[10 µM],
O=C(NCc1cccs1)c1cc2nc(-c3ccco3)cc(C(F)(F)Cl)n2n1,5.6µM*,CHIKV nsP2 cell=14%;NSP2 full ctr=-3%;Furin counterscr=-16%;nsP2 NS23 pep=-19%;Papain cs=-2%;nsP2pro confirm=-16%;HCV NS3 counter=i
CN(C)[C@H]1CCN(C(=O)Cc2cn(C)c3ccccc23)C[C@H]1CCC(=O)O,1%,
Cc1cc(=O)n(CC(=O)Nc2ccc3c(c2)OCCO3)c(N2CCc3ccccc3C2)n1,1%,
Oc1ccc(NCc2ccccc2OCc2ccccc2Cl)cc1,0.85µM*,CHIKV nsP2 cell=12µM*;NSP2 full ctr=10µM*;Furin counterscr=-9%;nsP2 NS23 pep=16µM*;Papain cs=-11%;nsP2pro confirm=8µM*;HCV NS3 counter=18µM*
CN[C@@H](C)C(=O)N1CC[C@H](NC(=O)Cc2cccs2)C[C@H]1C(=O)N[C@@H](Cc1ccc(OC)cc1)C(N)=O,i,
CC(C)C(=O)Oc1ccc(CO)cc1[C@H](CCN(C(C)C)C(C)C)c1ccccc1,12%,

# From PubChem
